The results in this text go back to PubChem BioAssay (EPA / NIEHS).

Experiment [1] can be described thus: ACEA_ER_80hr: ACEA Biosciences xCELLigence Real-Time Cell Analysis on Estrogen Receptor Agonism for Proliferation (AID 2282667; active = hit-call score of the fitted dose curve at least 0.9, where 1 is the maximum). The note with it: T47D proliferation, impedance (xCELLigence), 80 h. The essentials:
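Estrogen-driven proliferation is captured as electrode impedance in T47D cells 80 h after compound addition. Test articles ran at 8 concentrations, 1:4 dilutions from 100 uM final, in two replicate plates.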

A short description of experiment [2]: ATG_CRE_CIS: Attagene CIS-FACTORIAL HepG2 Assay for human cAMP Responsive Element (CRE) binding protein 3 (AID 2282926). The note with it: HepG2 CRE cis-reporter, Attagene multiplexed mRNA; actives raise or lower the signal. A digest of the protocol: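 Liver-derived HepG2, transfected with a CRE-containing reporter panel, exposed 24 h; transcript levels sized and quantified by capillary electrophoresis of labelled amplicons; signal changes either way referenced to vehicle.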

Experiment [3] deals with CCAAT/enhancer-binding protein beta (Homo sapiens) (UniProt P17676). Put plainly: ATG_C_EBP_CIS: Attagene CIS-FACTORIAL HepG2 Assay for human CCAAT/Enhancer Binding Protein (C/EBP) beta (AID 2282927). The note with it: HepG2 Attagene cis-factorial transcription factor reporter; actives raise or lower the signal. A digest of the protocol:
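Following a 24 h incubation with test chemical, transfected HepG2 cells yielded RNA whose reporter transcripts were quantified by RT-PCR and fluorescent capillary electrophoresis, with DMSO serving as baseline for bidirectional fitting.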

Experiment [4] is described as follows: ATG_CMV_CIS: Attagene CIS-FACTORIAL HepG2 Assay for human CMV (Internal Marker) (AID 2282928).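 Note: endpoint acts as a background internal control marker rather than a target.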 The note with it: HepG2 CMV promoter reporter, transcription factor profiling; actives raise or lower the signal. The essentials:
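Bidirectional fits against DMSO are applied to reporter mRNA, read by RT-PCR with capillary electrophoresis, from HepG2 cells exposed 24 h. The endpoint serves as an internal CMV background marker within the cis-factorial reporter panel.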

Experiment [5] in a line: ATG_DR4_LXR_CIS: Attagene CIS-FACTORIAL HepG2 Assay for human Liver X Receptor (LXR), DR4 submotif (AID 2282929). The note with it: HepG2 Attagene DR4 cis-reporter, mRNA transcription; actives raise or lower the signal. The essentials:
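The endpoint is DR4-element-driven reporter transcripts after 24 h chemical exposure of transfected HepG2 cells. These were measured via RT-PCR and capillary electrophoresis, and gain or loss of signal was fitted relative to DMSO controls.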

Experiment [6] addresses Aryl hydrocarbon receptor (Homo sapiens) (UniProt P35869). Put plainly: ATG_Ahr_CIS: Attagene CIS-FACTORIAL HepG2 Assay for human Aryl Hydrocarbon Receptor (Ahr) (AID 2282930). The following applies: HepG2 AhR cis-factorial reporter transcription; actives raise or lower the signal. The essentials:
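Values derive from bidirectional fitting against DMSO negative control. Underlying signal: cis-element reporter mRNA in transiently transfected HepG2, harvested 24 h post-dose and measured by RT-PCR plus capillary electrophoresis.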

Experiment [7] in a line: ATG_AP_1_CIS: Attagene CIS-FACTORIAL HepG2 Assay for human Activator Protein 1 (AP-1) (AID 2282931). The following applies: HepG2 Attagene cis-factorial AP-1 reporter mRNA; actives raise or lower the signal. A digest of the protocol: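 Readout is reporter transcript level from endogenous transcription factor activity, quantified by RT-PCR with fluorescent primer extension and capillary electrophoresis. Transiently transfected HepG2 cells, 24 h exposure. Curves fitted both directions versus DMSO.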

Experiment [8] can be described thus: ATG_AP_2_CIS: Attagene CIS-FACTORIAL HepG2 Assay for human Activator Protein 2 (AP-2) (AID 2282932). The note with it: HepG2 AP-2 cis-reporter, Attagene transcription factor profiling; actives raise or lower the signal. The essentials:
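Assay in transfected HepG2 with promoter-regulated reporters, 24 h incubation after dosing. Signal is reporter mRNA fluorescence (RT-PCR, capillary electrophoresis), analysed for both increases and decreases relative to DMSO controls.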

The nature of experiment [9]: ATG_BRE_CIS: Attagene CIS-FACTORIAL HepG2 Assay for human Bone Morphogenetic Protein (BMP) Response Element (BRE) (AID 2282933). The following applies: HepG2 BMP response element reporter, Attagene transcription factor profiling; actives raise or lower the signal. The essentials: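 Read-out: reporter mRNA induction quantified by RT-PCR and capillary electrophoresis after 24 h chemical exposure of transfected HepG2 cells. Endogenous factor activity on the BMP response element; gain or loss fitted against DMSO baseline.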

In experiment [10] the target is Retinoic acid receptor alpha (Homo sapiens) (UniProt P10276). Put plainly: ATG_DR5_RAR_CIS: Attagene CIS-FACTORIAL HepG2 Assay for human Retinoic Acid Receptor Alpha (RARE), DR5 submotif (AID 2282934).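 For AC50: reporter responds to endogenous RAR alpha beta and gamma in HepG2 not RARA alone.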 The note with it: HepG2 Attagene cis-factorial RARE DR5 reporter, mRNA; actives raise or lower the signal. A digest of the protocol: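 Endpoint fitted in both directions relative to DMSO as negative control. It reflects DR5 cis-element reporter mRNA induction in transiently transfected HepG2 cells, measured 24 h after dosing through RT-PCR and fluorescent capillary electrophoresis.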

Results filed as inconclusive are left out. Active and inactive are the calls of the source. Rule for the calls, unless noted: active = hit-call score of the fitted dose curve at least 0.9, where 1 is the maximum; inactive = score below 0.9. Peptide text beside a SMILES is read from it.

Sequence of CCAAT/enhancer-binding protein beta (Homo sapiens) (P17676 whole entry, looked up): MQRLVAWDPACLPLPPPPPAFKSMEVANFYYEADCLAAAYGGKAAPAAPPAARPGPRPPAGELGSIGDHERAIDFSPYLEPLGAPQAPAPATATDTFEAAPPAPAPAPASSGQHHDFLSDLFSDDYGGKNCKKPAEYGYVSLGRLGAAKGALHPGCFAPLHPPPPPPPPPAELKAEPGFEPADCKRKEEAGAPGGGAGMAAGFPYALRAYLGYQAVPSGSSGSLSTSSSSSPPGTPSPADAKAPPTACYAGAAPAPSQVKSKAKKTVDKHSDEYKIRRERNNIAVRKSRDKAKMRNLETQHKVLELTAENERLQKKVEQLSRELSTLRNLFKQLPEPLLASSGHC
Sequence of Aryl hydrocarbon receptor (Homo sapiens) (P35869 whole entry, looked up): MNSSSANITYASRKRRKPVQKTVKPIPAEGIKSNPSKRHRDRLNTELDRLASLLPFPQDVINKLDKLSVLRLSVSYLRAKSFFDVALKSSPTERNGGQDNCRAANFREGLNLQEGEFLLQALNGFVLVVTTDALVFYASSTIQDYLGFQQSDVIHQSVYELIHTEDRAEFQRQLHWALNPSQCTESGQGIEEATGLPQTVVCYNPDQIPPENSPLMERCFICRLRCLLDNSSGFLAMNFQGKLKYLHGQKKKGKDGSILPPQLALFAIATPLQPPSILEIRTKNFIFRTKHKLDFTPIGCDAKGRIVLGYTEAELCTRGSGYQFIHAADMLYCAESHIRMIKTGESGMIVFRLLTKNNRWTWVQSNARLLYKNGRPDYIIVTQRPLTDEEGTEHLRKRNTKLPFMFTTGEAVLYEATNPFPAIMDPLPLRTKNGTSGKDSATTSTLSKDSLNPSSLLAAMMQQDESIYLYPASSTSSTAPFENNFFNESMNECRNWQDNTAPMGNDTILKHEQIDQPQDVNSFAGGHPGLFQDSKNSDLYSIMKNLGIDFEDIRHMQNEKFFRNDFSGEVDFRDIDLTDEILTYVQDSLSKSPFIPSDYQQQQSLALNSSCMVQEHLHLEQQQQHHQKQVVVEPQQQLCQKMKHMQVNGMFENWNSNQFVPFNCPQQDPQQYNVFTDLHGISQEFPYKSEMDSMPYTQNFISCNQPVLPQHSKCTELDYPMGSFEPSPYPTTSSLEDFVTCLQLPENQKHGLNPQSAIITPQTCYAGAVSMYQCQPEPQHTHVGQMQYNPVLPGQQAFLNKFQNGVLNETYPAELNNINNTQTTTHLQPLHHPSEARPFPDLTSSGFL
Sequence of Retinoic acid receptor alpha (Homo sapiens) (P10276 whole entry, looked up): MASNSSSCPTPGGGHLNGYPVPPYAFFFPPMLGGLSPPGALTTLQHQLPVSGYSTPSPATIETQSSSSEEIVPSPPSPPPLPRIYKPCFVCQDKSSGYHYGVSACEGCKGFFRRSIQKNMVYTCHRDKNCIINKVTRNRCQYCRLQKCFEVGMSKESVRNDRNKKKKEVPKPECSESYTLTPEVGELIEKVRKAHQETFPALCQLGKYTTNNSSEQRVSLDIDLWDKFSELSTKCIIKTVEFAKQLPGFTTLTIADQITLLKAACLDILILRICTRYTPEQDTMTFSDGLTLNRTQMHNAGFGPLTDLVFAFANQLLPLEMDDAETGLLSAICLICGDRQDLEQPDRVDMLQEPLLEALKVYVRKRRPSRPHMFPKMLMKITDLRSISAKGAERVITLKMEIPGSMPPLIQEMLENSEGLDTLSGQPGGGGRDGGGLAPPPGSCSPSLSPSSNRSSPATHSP

On to `CC(=O)c1ccc(S(=O)(=O)NC(=O)NC2CCCCC2)cc1`, for which the outcome in experiment [1], in [2], in experiment [3], in [4], in experiment [5] and in [7] was inactive. For the same molecule, the molecule was called inactive in experiment [8], in experiment [9] and in [10]. In addition, the AC50 in experiment [6] was 100 µM (active).
With `CC(C)(O)Cc1ccccc1`, the molecule was called inactive in experiment [1], in experiment [2], in experiment [3], in [4], in experiment [5] and in experiment [6]. Moreover, the call in [7], in [8], in experiment [9] and in [10] was inactive.
Consider `O=C(Oc1ccccc1)c1ccccc1C(=O)Oc1ccccc1`, for which the call in [1], in experiment [2], in [3], in experiment [4], in [5] and in [6] was inactive. For the same molecule, the call in experiment [8], in experiment [9] and in experiment [10] was inactive. In addition, in [7], the AC50 was 46.3 µM (active).
On to `Cc1cc(=O)[nH]c(=O)[nH]1`, for which the result in experiment [1], in [2], in experiment [3], in experiment [4], in [5] and in experiment [6] was inactive. The call in [7], in experiment [8], in experiment [9] and in experiment [10] was inactive.
For the molecule `CCCCc1ccc(Cl)cc1`, the result in [1], in experiment [2], in experiment [3], in experiment [4], in experiment [5] and in experiment [6] was inactive. Besides, the outcome in experiment [7], in experiment [8], in experiment [9] and in [10] was inactive.
Consider `CCOC(=O)/C=C\C(=O)OCC`, for which the outcome in experiment [1], in experiment [2], in experiment [3], in [4], in experiment [5] and in experiment [6] was inactive. Also, the outcome in experiment [8], in experiment [9] and in [10] was inactive. The concentration at half-maximal activity (AC50) in experiment [7] was 50.5 µM (active).
For the molecule `N=C1C=CC(=C(c2ccc(N)cc2)c2ccc(N)cc2)C=C1`, the molecule was classed as inactive in [1] and in [2]. Besides, the AC50 in experiment [3] is 168 µM (active); in experiment [4] it was 33.4 µM (active); in experiment [5], 27.6 µM (active); in experiment [6], 8.36 µM (active); in experiment [8], 24.7 µM (active); in [9], 33.4 µM (active).
Take `CCCCCCCCCCCCCC(=O)OC(C)C`: the result in [1], in experiment [2], in experiment [3], in [4], in experiment [5] and in [6] was inactive. In addition, the outcome in [7], in experiment [8], in [9] and in [10] was inactive.
As for `[Cl][Eu]([Cl])[Cl]`, the call in [1], in experiment [2], in experiment [3], in [4], in experiment [5] and in [6] was inactive. Further, the call in experiment [7], in experiment [8], in experiment [9] and in experiment [10] was inactive.
With `COC(=O)[C@H](Cc1ccccc1)NC(=O)[C@@H](N)CC(=O)O` (H-Asp-Phe-OMe), the call in [1], in experiment [2], in experiment [3], in [4], in experiment [5] and in [6] was inactive. The outcome in [7], in experiment [8], in experiment [9] and in experiment [10] was inactive.
Regarding `O=C(O)CCCC(=O)O`, the result in experiment [1], in experiment [2], in [3], in experiment [4], in [5] and in experiment [6] was inactive. Besides, the result in experiment [7], in [8], in experiment [9] and in experiment [10] was inactive.
Turning to `CC(C)C(=O)OCCOc1ccccc1`, the result in [1], in [2], in [3], in [4], in experiment [5] and in experiment [6] was inactive. Moreover, the outcome in experiment [7], in experiment [8], in [9] and in [10] was inactive.
Regarding `COc1ccc(C(=O)/C(Br)=C\C(=O)O)cc1`, the result in [1], in experiment [2], in [6], in experiment [8], in experiment [9] and in [10] was inactive. The AC50 in experiment [3] was 129 µM (active); in [4], 36 µM (active); in [5], 27.8 µM (active); in [7], 26.4 µM (active).
For the molecule `CCCCCCCCCCCCCc1ccccc1`, the call in [1], in experiment [2], in experiment [3], in experiment [4], in experiment [5] and in [6] was inactive. The call in experiment [8], in experiment [9] and in [10] was inactive.
Turning to `CC(C)=CCCC(C)=CC#N`, the molecule was called inactive in experiment [1], in experiment [2], in [3], in experiment [4], in experiment [5] and in [6]. Besides, the molecule was classed as inactive in experiment [7], in experiment [8], in experiment [9] and in experiment [10].
With `Cc1c[nH]c(=O)[nH]c1=O`, the call in [1], in experiment [2], in experiment [3], in experiment [4], in experiment [5] and in experiment [6] was inactive. Moreover, the call in experiment [7], in [8], in [9] and in [10] was inactive.
`CC=C(C)C(C)=O`: the result in [1], in experiment [2], in [3], in experiment [4], in experiment [5] and in [6] was inactive. For the same molecule, the molecule was called inactive in experiment [7], in experiment [8] and in experiment [9]. The concentration at half-maximal activity (AC50) in [10] was 43 µM (active).
For the molecule `CCC[Si](OC)(OC)OC`, the call in [1], in experiment [2], in experiment [3], in experiment [4], in [5] and in [6] was inactive. Also, the outcome in experiment [7], in [8], in [9] and in [10] was inactive.
As to `O=C1CCCCCCCCCCCN1`, the AC50 in experiment [1] is 53.3 µM (active). The call in [2], in [3], in experiment [4], in [5], in [6] and in experiment [7] was inactive. Also, the call in [8], in experiment [9] and in experiment [10] was inactive.
As for `CC1CCC(=O)C1=O` (stereo unspecified), the result in [1], in experiment [2], in experiment [3], in experiment [4], in experiment [5] and in [6] was inactive. In addition, the outcome in experiment [7], in experiment [8], in experiment [9] and in experiment [10] was inactive.
As to `COc1ccc(-c2coc3cc(O)cc(O)c3c2=O)cc1`, the AC50 is 0.673 µM (active) in [1]; 21.6 µM (active) in experiment [4]; 27 µM (active) in experiment [6]; 64 µM (active) in experiment [7]; 67.2 µM (active) in experiment [9]. In addition, the outcome in experiment [2], in [3], in experiment [5], in [8] and in [10] was inactive.
Consider `CCCCCCCC(=O)OCC`, for which the result in experiment [1], in [2], in experiment [3], in experiment [4], in experiment [5] and in experiment [6] was inactive. Also, the molecule was classed as inactive in [7], in [8], in experiment [9] and in [10].
Regarding `CC(C)(c1ccccc1)c1ccc(Nc2ccc(C(C)(C)c3ccccc3)cc2)cc1`, the call in experiment [1], in experiment [2], in experiment [3], in experiment [4], in experiment [5] and in experiment [6] was inactive. For the same molecule, the outcome in experiment [7], in [8], in [9] and in experiment [10] was inactive.
For `CCCCCC(=O)OCC`, the outcome in experiment [1], in [2], in experiment [3], in experiment [4], in experiment [5] and in experiment [6] was inactive. Further, the call in experiment [7], in experiment [8], in [9] and in experiment [10] was inactive.
`c1ccc(Nc2cccc3ccccc23)cc1`: the call in experiment [1], in [5], in [6] and in [8] was inactive. The half-maximal activity concentration (AC50) in [2] is 48.3 µM (active); in [3], 45.7 µM (active); in experiment [4] it was 33.4 µM (active); in experiment [7], 53.7 µM (active); in [9], 49.2 µM (active); in experiment [10], 33.4 µM (active).
Turning to `CCCCOC(=O)CCC(C)=O`, the molecule was called inactive in experiment [1], in experiment [2], in [3], in experiment [4], in experiment [5] and in experiment [6]. The molecule was classed as inactive in experiment [8], in experiment [9] and in experiment [10].
